Among the data in PubChem BioAssay AID488864 (Broad Institute, 2010) are outcome values, retold here.

Entries with a potency or affinity are not part of this list. Activity calls are given as the source filed them.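 How the source made its calls: active means ATP signal reduced by compound, with fitted active dose under ten times the top valid tested dose; inactive means the rest, compounds that increase ATP levels included.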

A short description of the assay: INS-1E beta-cell viability without cytokines, dose response, cytotoxicity control for beta-cell cytokine protection project, CellTiter-Glo luminescence, dry powder (AID 488864). The conditions noted are these: INS-1E rat beta cells, 48 h, no cytokines; series mostly up to 26 µM.

Consider `COc1ccc(S(=O)(=O)N(C)C[C@@H]2Oc3ccc(NC(=O)Nc4cccc5ccccc45)cc3C(=O)N([C@@H](C)CO)C[C@H]2C)cc1`, for which the compound was called inactive. The entry for `COc1ccccc1S(=O)(=O)N(C)C[C@@H]1Oc2c(NC(=O)Nc3cccc4ccccc34)cccc2C(=O)N([C@@H](C)CO)C[C@H]1C` is “inactive”.

As for `C[C@@H]1CN([C@@H](C)CO)C(=O)c2cccc(NC(=O)Nc3cccc4ccccc34)c2O[C@H]1CN(C)S(=O)(=O)c1ccc(Cl)cc1`, the call was inactive. In the case of `COc1ccc(S(=O)(=O)N(C)C[C@@H]2Oc3c(NC(=O)C4CC4)cccc3C(=O)N([C@@H](C)CO)C[C@H]2C)cc1`, the compound was classed as inactive. Regarding `COc1ccc(S(=O)(=O)N(C)C[C@@H]2Oc3c(NC(=O)C4CCOCC4)cccc3C(=O)N([C@@H](C)CO)C[C@H]2C)cc1`, the call was inactive. Turning to `COc1ccc(S(=O)(=O)N(C)C[C@@H]2Oc3c(NC(=O)Nc4ccccc4)cccc3C(=O)N([C@H](C)CO)C[C@H]2C)cc1`, the result was inactive. The entry for `COc1ccc(S(=O)(=O)N(C)C[C@@H]2Oc3c(NC(=O)Nc4cccc5ccccc45)cccc3C(=O)N([C@@H](C)CO)C[C@H]2C)cc1` is “inactive”; for `COc1ccc(S(=O)(=O)N(C)C[C@@H]2Oc3c(NC(=O)C4CCCCC4)cccc3C(=O)N([C@@H](C)CO)C[C@H]2C)cc1` it is “inactive”.
